Bioassay records deposited in PubChem by The Scripps Research Institute Molecular Screening Center.
In the library only some 3.5% were active in any assay of this set; here they are far more common.
GPR151 activ = human GPR151 activation. Q8TDV0. PathHunter beta-arrestin GPR151 cells, luminescence. activation, % at 11.2 µM. 1% of 650,000 active. AID 1508602; in the data active means activation above about 4.9%;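 further: 0% = median of compound wells and 100% = cells with positive control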
FBW7 act = human FBW7 E3 ligase activation, primary screen; normalized activity (activation), % at 26.1 µM; 0.13% of 650,000 active; AlphaScreen FBW7–phospho-cyclin E peptide binding, activator screen; in the data active means normalized activity above about 1.9%;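 further: purified mutant Fbw7 with reduced substrate affinity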
TEAD-YAP block = TEAD-YAP interaction inhibition; HEK-TIYL cells, TEAD-Gal4/YAP UAS-luciferase luminescence; inhibition, % at 9.12 µM; 1.4% of 640,000 active; AID 1259422; in the data active means inhibition above about 32%;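 further: 0% = median of test compound wells and 100% = reference inhibitor wells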
MITF inh = inhibitors of human MITF | O75030 | AlphaScreen MITF homodimerization, bead proximity signal | inhibition, % at 2.6 µM | 0.91% of 650,000 active | AID 1259374; in the data active means inhibition above about 50%;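 further: 0% = vehicle wells with protein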
Target sequence (O75030 whole entry, looked up): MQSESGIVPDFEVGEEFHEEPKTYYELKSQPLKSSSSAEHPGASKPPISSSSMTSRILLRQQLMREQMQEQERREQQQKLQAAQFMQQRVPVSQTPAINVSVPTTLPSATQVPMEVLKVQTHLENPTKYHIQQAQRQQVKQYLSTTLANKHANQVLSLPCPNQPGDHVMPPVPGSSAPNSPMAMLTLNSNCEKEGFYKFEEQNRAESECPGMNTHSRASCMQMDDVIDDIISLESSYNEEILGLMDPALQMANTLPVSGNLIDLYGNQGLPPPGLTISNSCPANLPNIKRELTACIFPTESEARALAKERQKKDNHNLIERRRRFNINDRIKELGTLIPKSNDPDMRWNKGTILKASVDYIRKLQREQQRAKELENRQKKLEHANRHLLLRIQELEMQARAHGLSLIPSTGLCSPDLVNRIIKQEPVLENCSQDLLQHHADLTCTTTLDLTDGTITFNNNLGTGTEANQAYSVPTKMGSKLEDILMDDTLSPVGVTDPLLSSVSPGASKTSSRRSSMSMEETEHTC
MITF confirm = human MITF inhibition, confirmation; 16% of 4,700 active; AID 1259372; inhibition, % at 2.6 µM; AlphaScreen MITF homodimerization, biotin/His-MITF beads; shares compounds with MITF inh;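 active means inhibition above a cutoff derived from the DMSO control wells, cut at about 28% in these data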;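 further: 0% = MITF dimer wells with DMSO only; inhibitors lower the bead chemiluminescence by keeping MITF from dimerizing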
AlphaScreen intf2 = counter-screen: compounds optically interfering with AlphaScreen; shares compounds with MITF inh; AID 1259376; 7.6% of 4,700 active; inhibition, % at 2.6 µM; LysRS AlphaScreen counterscreen, signal interference, triplicate;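 active means inhibition above a cutoff derived from the DMSO control wells, cut at about 30% in these data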
Starred values were filed as active, the others as inactive; / = no result given.

SMILES	GPR151 activ	FBW7 act	TEAD-YAP block	MITF inh	MITF confirm	AlphaScreen intf2
CN(C)c1c(C(=O)N2CC(=O)Nc3ccccc32)cc([N+](=O)[O-])cc1[N+](=O)[O-]	1	0	6	17	/	/
COc1ccc(C(=O)N(C)CCc2ccccn2)cc1	4	0	-4	71*	4	2
CCC(C)N1CCN(C(=O)c2cc(OC)c(OC)c(OC)c2)CC1 (centres undefined)	-1	0	-4	51*	-9	0
O=C(Nc1nncs1)c1ncoc1-c1cccs1	-1	0	8	-16	/	/
Cc1[nH]c2ccccc2c1C(=O)CN(C)C	-1	0	-10	-9	/	/
COc1ccc(Br)cc1CN1CCN(C(=O)c2cccs2)CC1	0	0	1	64*	-8	-6
O=C(CN1CCN(Cc2ccc(Cl)c(Cl)c2)CC1)c1ccco1	0	0	-1	61*	7	19
CC(=O)c1cccc(-c2nc(NCCN(C(C)C)C(C)C)c3ncn(-c4ccccc4)c3n2)c1	0	0	15	-1	/	/
Cc1ccc(-n2c(SCC(=O)N3CCOCC3)nnc2-c2ccccc2O)c(C)c1	0	0	16	15	/	/
COCCn1ccc2c(OCC(=O)Nc3ccc(C)cc3)cccc2c1=O	-1	0	-2	1	/	/
CS(=O)(=O)N1CCN(Cc2ccncc2)CC1	1	0	5	79*	-6	15
CN1CCN(CC(O)COc2ccc(Br)cc2)CC1 (centres undefined)	0	0	-1	-6	/	/
C=CCNC(=O)CN1C(=O)NC2(CCC(C)CC2)C1=O (centres undefined)	2	0	-5	-9	/	/
COc1cccc(/C=N/NC(=O)c2cc(-c3ccco3)[nH]n2)c1O	0	-1	23	41	/	/
CC1(C)CCCC2=C1CC(C(=O)O)C(C(=O)N1CCCCC1)C2 (centres undefined)	0	0	-1	85*	3	12
COc1cc(OC)c(OC)cc1CN1CCN(Cc2cc(OC)c(OC)cc2Br)CC1	-1	0	7	72*	12	19
COc1ccc(Cl)cc1/C=N/NC(=O)c1ccc(C)nc1	1	0	-2	-3	/	/
c1ccc(-c2nc(NCc3cccnc3)c3ncn(-c4ccccc4)c3n2)cc1	-1	0	17	2	/	/
COC(F)(C(=O)Oc1cc([N+](=O)[O-])cc2cccnc12)C(F)(F)F (centres undefined)	0	-1	43*	95*	99*	101*
CCNC(=O)/C=C/c1ccc([N+](=O)[O-])cc1	1	0	-4	-1	/	/
CN(C)C(=O)CSc1nnnn1-c1cccc2ccccc12	1	0	18	11	/	/
CS(=O)(=O)N1CCN(Cc2ccc(F)cc2)CC1	-1	0	4	62*	-8	4
COc1cccc2c1C(=O)c1c(O)c3c(c(O)c1C2=O)C[C@@](O)(C(C)=O)C[C@@H]3OC1CC(N)C(O)C(C)O1 (some centres undefined)	1	0	/	35	/	/
COc1ccc(-c2nc3ccccc3o2)cc1N	-6	0	19	0	/	/
COc1cc(CN2CCN(Cc3ccc4c(c3)OCO4)CC2)c([N+](=O)[O-])cc1OC	2	0	2	69*	17	19
SMILES	GPR151 activ	FBW7 act	TEAD-YAP block	MITF inh	MITF confirm	AlphaScreen intf2
CC1CCCCC1N1CCN(Cc2ccco2)CC1 (centres undefined)	-1	0	5	69*	-3	5
O=[N+]([O-])c1cccc(CN2CCC(N3CCCCCC3)CC2)c1	3	1	1	67*	2	6
CN(c1ccc(C(=O)Nc2ccccc2)cc1)S(=O)(=O)c1ccccc1	0	0	-15	-10	/	/
CCc1ccccc1NC(=O)N1CCC(NC(=O)OC(C)(C)C)CC1	0	0	3	10	/	/
COc1ccc(CN2CCN(C(=O)c3cccs3)CC2)cc1Br	-1	0	-9	67*	3	9
CCOC(=O)CCCCC(=O)c1[nH]c(=O)n(C(=O)c2ccccc2)c1C	0	-2	-5	89*	115*	98*
COc1ccc(CN2CCC(N3CCN(c4ccccc4)CC3)CC2)cc1OC	-2	0	19	56*	-6	-10
Cc1ccc(N=C2NC(=O)C(CC(=O)Nc3ccc(C)cc3)S2)cc1 (centres undefined)	0	0	1	-12	/	/
Nc1ccc(C(=O)Nc2nc3ccc(C(=O)N4CCOCC4)cc3s2)cc1	-1	0	8	-2	/	/
O=C(CSc1ncn[nH]1)c1ccc(O)cc1O	-4	0	-1	-9	/	/
Cc1nc(NC(=O)CN2CCC(c3cccnc3)CC2)sc1C	0	0	-29	-2	/	/
